Sampled rows, rich in hits. Any-hit rate of the full collection: about 2.9%.
LYPLA2 inh: blocks human lysophospholipase 2, a PME1 counter-screen | 0.38% of 320,000 active | inhibition, % at 5.9 µM | recombinant LYPLA2, FP-Rh probe fluorescence polarization | AID 2177 | O95372;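 active = inhibition above the screen-wide mean plus 3 SD, limit set per campaign, cut at about 26% in these data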
Target sequence (O95372 whole entry, looked up): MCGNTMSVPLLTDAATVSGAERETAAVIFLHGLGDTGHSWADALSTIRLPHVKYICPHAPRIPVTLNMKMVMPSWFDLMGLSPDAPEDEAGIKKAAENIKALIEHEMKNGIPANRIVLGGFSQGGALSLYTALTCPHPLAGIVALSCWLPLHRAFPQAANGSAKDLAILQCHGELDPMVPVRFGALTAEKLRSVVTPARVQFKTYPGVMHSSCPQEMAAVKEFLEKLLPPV
PAFAH2 inh: inhibitors of human PAFAH2 | Q99487 | recombinant PAFAH2, FP-rhodamine activity probe, fluorescence polarization | inhibition, % at 3.39 µM | 0.99% of 340,000 active;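 active = inhibition above the mean over all tested compounds plus 3 SD, cut at about 30% in these data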;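 also: inhibitors block probe labeling of enzyme so polarization drops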
LYPLA1 inh: blocks human lysophospholipase 1, a PME1 counter-screen | recombinant LYPLA1, FP-Rh probe fluorescence polarization | inhibition, % at 5.9 µM | O75608 | 0.16% of 320,000 active | AID 2174;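 active = inhibition above the mean of all tested compounds plus 3 SD, set per campaign, cut at about 14% in these data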;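 also: inhibitors block serine hydrolase probe labeling of LYPLA1 so polarization falls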
PAFAH1B3 inh: inhibitors of human PAFAH1B3; Q15102; recombinant PAFAH1B3, FP-rhodamine probe, fluorescence polarization; inhibition, % at 3.39 µM; 0.28% of 340,000 active; AID 492972;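 active = inhibition above the screen-wide average of all tested compounds plus 3 SD, cut at about 25% in these data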
Target sequence (Q15102 whole entry, looked up): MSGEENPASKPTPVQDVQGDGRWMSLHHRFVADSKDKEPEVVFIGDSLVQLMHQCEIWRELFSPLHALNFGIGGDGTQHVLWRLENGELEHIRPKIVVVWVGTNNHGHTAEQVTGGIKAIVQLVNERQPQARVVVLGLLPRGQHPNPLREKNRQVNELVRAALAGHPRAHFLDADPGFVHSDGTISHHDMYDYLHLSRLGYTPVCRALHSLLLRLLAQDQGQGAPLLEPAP
pPAFAH FP inh: inhibitors of human plasma PAF acetylhydrolase (pPAFAH). Q13093. recombinant pPAFAH, FP-rhodamine probe fluorescence polarization. inhibition, % at 3.39 µM. 1.5% of 330,000 active. AID 463082;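 active = inhibition above the mean inhibition across the screen plus 3 SD, cut at about 25% in these data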;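 also: inhibitors block binding of the rhodamine activity-based probe so polarization drops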
PAFAH1B2 FP inh: PAFAH1B2 (human) inhibition | recombinant PAFAH1B2, FP-rhodamine activity probe, fluorescence polarization | P68402 | 1.2% of 340,000 active | inhibition, % at 3.39 µM;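 active = inhibition above the mean of all tested compounds plus 3 SD, cut at about 24% in these data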
LYPLA2 conf: LYPLA2 (human) inhibition, confirmation counter-screen. shares compounds with LYPLA2 inh. recombinant LYPLA2, FP-Rh probe fluorescence polarization. inhibition, % at 5.9 µM. 72% of 1,100 active. AID 2232;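 active = mean inhibition across replicates above the hit cutoff set in the primary screen, cut at about 26% in these data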;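 also: blocked labeling of the enzyme by serine hydrolase FP-Rh probe lowers polarization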
pPAFAH FP conf: pPAFAH (human) inhibition, confirmed. inhibition, % at 3.39 µM. shares compounds with pPAFAH FP inh. recombinant pPAFAH, FP-Rh probe fluorescence polarization. 72% of 2,300 active;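 active = mean inhibition of the triplicate above the hit cutoff set for the earlier primary screen, cut at about 25% in these data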
Each line names hits and unclear results; the compound was inactive in the other large screens (follow-up assays come after a bar, where shown).

O=C(c1ccco1)c1cn(Cc2ccccc2Cl)c2ccccc12	pPAFAH FP inh 73.7 | pPAFAH FP conf 75.9
COC(=O)C1=C(c2cc3ccccc3s2)C[C@@H]2CC[C@H]1N2C(=O)NCc1ccc(C(F)(F)F)cc1	none
N#Cc1ccccc1Cn1cc(C(=O)c2ccco2)c2ccccc21	pPAFAH FP inh 72.3 | pPAFAH FP conf 76.7
Cc1cc(OCC(=O)NCc2ccncc2)c2c3c(c(=O)oc2c1)CCC3	none
COc1cc2c(cc1OC)-c1c(OC)c(OC)c(OC)c3ccnc(c13)C2=O	pPAFAH FP inh 38.0 (no result: PAFAH2 inh, PAFAH1B3 inh, PAFAH1B2 FP inh) | pPAFAH FP conf inactive
O=C1NC(=O)N(Cc2ccccc2)C(=O)/C1=C\c1ccco1	none
CC1CCCC(NC(=O)COC(=O)Cc2ccccc2)C1C (stereo not given)	pPAFAH FP inh 40.1 | pPAFAH FP conf 39.5
C=CCN1C(=O)NC(=O)C(Cc2ccc(OC)c(OC)c2)C1=O (stereo not given)	none
CC(=O)N1CCN(c2ccc(N=Cc3c(O)n(-c4ccc(Cl)cc4)c(=O)[nH]c3=O)cc2)CC1	pPAFAH FP inh 40.6 | pPAFAH FP conf inactive
CCC(=NCc1cccnc1)c1c(O)n(-c2ccccc2)c(=O)[nH]c1=O	none (no result: PAFAH2 inh, PAFAH1B3 inh, PAFAH1B2 FP inh)
CC(C)c1ccc(N2C(=O)NC(=O)/C(=C/C=C/c3ccco3)C2=O)cc1	pPAFAH FP inh 42.7 | pPAFAH FP conf inactive
CCc1nccc2c1[nH]c1ccccc12	none
O=C(Cc1ccccc1)OCc1ccccc1	none
O=C(O)CCn1cc(C=C2C(=O)NC(=S)NC2=O)c(-c2cccc(Cl)c2)n1	none
CCCCCCCCN=Cc1c(O)[nH]c(=O)[nH]c1=O	pPAFAH FP inh 62.5 (no result: PAFAH2 inh, PAFAH1B3 inh, PAFAH1B2 FP inh) | pPAFAH FP conf inactive
O=c1c2ccccc2nc(/C=C/c2ccccc2)n1-c1ccc(O)cc1	none
C=CCn1c(O)c(C=Nc2ccc(N(CC)CC)cc2)c(=O)[nH]c1=O	pPAFAH FP inh 43.5 | pPAFAH FP conf inactive
CCN(CC)C(=O)c1ccc(NC(=S)NC(=O)CCc2ccccc2)cc1	LYPLA2 inh 29.7 | LYPLA2 conf inactive
O=C(COC(=O)Cc1ccccc1)Nc1ncc(Cl)cc1Cl	pPAFAH FP inh 35.2 | pPAFAH FP conf inactive
O=C(COC(=O)Cc1ccccc1)Nc1ccc(Cl)cn1	none
COc1ccc(C(=O)C(Cc2ccccc2)N(C)C)cc1 (stereo not given)	none
COc1ccc2c3c1OC1[C@H](O)CCC4[C@@H](C2)N(C)CC[C@]314 (stereo not given in full)	pPAFAH FP inh 35.1 (no result: LYPLA2 inh, LYPLA1 inh) | pPAFAH FP conf inactive
O=C(CF)N(O)c1ccc(C=Cc2ccccc2)cc1	none (no result: LYPLA2 inh, LYPLA1 inh, pPAFAH FP inh)
Cc1ccccc1-n1c(O)c(C=Nc2ccc(N(C)C)cc2)c(=O)[nH]c1=O	pPAFAH FP inh 46.1 | pPAFAH FP conf inactive
O=C1NC(=O)N(Cc2ccc(F)cc2)C(=O)/C1=C\C=C\c1ccco1	pPAFAH FP inh 36.0, PAFAH1B2 FP inh 29.6 | pPAFAH FP conf inactive
O=c1[nH]c(=S)n(-c2ccc(Br)cc2)c(O)c1C=Nc1ccc(N2CCOCC2)cc1	pPAFAH FP inh 57.0 | pPAFAH FP conf 33.5
Cc1cccc(C)c1NC(=O)c1cccn(Cc2ccc3c(c2)OC(F)(F)O3)c1=O	none
O=C1NC(=O)N(c2ccccc2)C(=O)/C1=C\c1ccc([N+](=O)[O-])s1	pPAFAH FP inh 56.3 (no result: PAFAH2 inh, PAFAH1B3 inh, PAFAH1B2 FP inh) | pPAFAH FP conf 45.8
N=c1n(CCO)c2ccccc2n1Cc1ccccc1	none
COc1cccc(NC(=O)N2CCC3(CC2)OCCO3)c1	none
Nc1ncc(P(=S)(N2CCOCC2)N2CCOCC2)s1	none
Cn1cccc1/C=C1/C(=O)NC(=S)N(Cc2ccc(F)cc2)C1=O	PAFAH2 inh 43.8, pPAFAH FP inh 61.5, PAFAH1B2 FP inh 55.4 | pPAFAH FP conf 45.1
COc1ccc(OC)c(N2C(=O)NC(=O)/C(=C\c3ccc([N+](=O)[O-])s3)C2=O)c1	PAFAH2 inh 54.3, PAFAH1B3 inh 60.7, pPAFAH FP inh 63.5, PAFAH1B2 FP inh 47.0 | pPAFAH FP conf 69.3
CN(Cc1ccccc1)C1CCCN(C(=O)COc2ccccc2Cl)C1 (stereo not given)	none

Source: PubChem BioAssay
